From PubChem BioAssay (NCI)
The panel holds about 79,000 compounds, 15% with a hit somewhere; the sample as a whole holds those more often. A number with no mark means an inactive call. Active and inactive are the calls of the source. Cut-off read from the data, not from the text of the source: active = growth inhibition above about 70%; inactive = the rest.

Columns and labels:
[1] = NCI Yeast Anticancer Drug Screen. Data for the rad50 strain (AID 155);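 note: 0% = growth of vehicle-only cultures of the same strain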; conditions: S. cerevisiae rad50 strain growth inhibition, active compounds read high
In short: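 Growth of the mutant yeast was measured after compound exposure and referenced to vehicle-treated cultures.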

[2] = NCI Yeast Anticancer Drug Screen. Data for the mec2-1 strain (AID 157); conditions: S. cerevisiae mec2-1 strain, active compounds read high
In short: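 Mutant yeast (mec2-1) grown with compound; growth inhibition relative to vehicle control reported.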

[3] = NCI Yeast Anticancer Drug Screen. Data for the sgs1 mgt1 strain (AID 161);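 note: 0% = growth of cultures given vehicle only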; conditions: S. cerevisiae sgs1 mgt1 strain, active compounds read high
In short: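 Yeast cells carrying a defined DNA-repair defect were exposed to test compounds. Growth inhibition was measured relative to vehicle-treated controls.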

[4] = NCI Yeast Anticancer Drug Screen. Data for the cln2 rad14 strain (AID 165);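 note: 0% = growth equal to vehicle treated cultures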; conditions: S. cerevisiae cln2 rad14 strain, active compounds read high
In short: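 Readout is yeast growth inhibition versus vehicle-treated controls, using a strain with cln2 and rad14 alterations exposed to compound.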

[5] = NCI Yeast Anticancer Drug Screen. Data for the bub3 strain (AID 167); conditions: S. cerevisiae bub3 mutant strain, active compounds read high
In short: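 Whole-cell yeast assay. The mutant strain was incubated with compounds, and growth inhibition was determined by comparison with vehicle-treated cells.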

[6] = NCI Yeast Anticancer Drug Screen. Data for the mlh1 rad18 strain (AID 175); conditions: S. cerevisiae mlh1 rad18 strain growth inhibition, active compounds read high
In short: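 Genetically defined yeast (DNA repair-deficient) exposed to compounds; growth inhibition determined relative to vehicle.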

[7] = at 5.0 µM (retest, dose inferred, filed as 0.5)
[8] = at 50.0 µM (retest, dose inferred, filed as 5.0)

SMILES | growth inhibition [1, 7] | growth inhibition [1, 8] | growth inhibition ([1]; at 50.0 µM) | growth inhibition [2, 7] | growth inhibition [2, 8] | growth inhibition ([2]; at 50.0 µM) | growth inhibition [3, 7] | growth inhibition [3, 8] | growth inhibition ([3]; at 50.0 µM) | growth inhibition [4, 7] | growth inhibition [4, 8] | growth inhibition ([4]; at 50.0 µM) | growth inhibition [5, 7] | growth inhibition [5, 8] | growth inhibition ([5]; at 50.0 µM) | growth inhibition [6, 7] | growth inhibition [6, 8] | growth inhibition ([6]; at 50.0 µM)
OC(CN(CCCl)CCCl)C(O)C(O)C(O)CN(CCCl)CCCl (stereo not drawn) | 6% | 81% (active) | 77.6% (active) | 9% | 59% | 24% | -4% | 33% | 30.2% | -6% | 50% | 82.1% (active) | -7% | 11% | -12.1% | 35% | 95% (active) | 82.1% (active)
Nc1cccc([As]=S)c1 (stereo not drawn) | 7% | 99% (active) | 98.5% (active) | 11% | 99% (active) | 98.9% (active) | -9% | 100% (active) | 91.5% (active) | 13% | 98% (active) | 96.9% (active) | -4% | 99% (active) | 98.8% (active) | 15% | 99% (active) | 98.8% (active)
CC(=O)NNc1ccccc1 | 6% | 44% | 62.5% | 2% | 52% | 66.2% | 9% | 53% | 68.3% | 2% | 65% | 40% | 7% | 89% (active) | 87% (active) | 14% | 84% (active) | 90.7% (active)
CC[C@@H](C)[C@@H]1NC(=O)C(NC(=O)C(CC(C)C)N(C)C(=O)C2CCCN2C(=O)C(C)O)C(C)OC(=O)C(Cc2ccc(OC)cc2)N(C)C(=O)C2CCCN2C(=O)C(CC(C)C)NC(=O)C(C)C(=O)C(C(C)C)OC(=O)C[C@H]1O (stereo partly drawn) | 51% | 96% (active) | 81.3% (active) | 73% (active) | 99% (active) | 83.5% (active) | 58% | 89% (active) | 83.2% (active) | 43% | 74% (active) | 80.6% (active) | 28% | 72% (active) | 85.2% (active) | 50% | 98% (active) | 79.8% (active)
S=c1[nH]c2ccccc2s1.[Pb] | -11% | 16% | 93.7% (active) | -1% | 6% | 94.8% (active) | 0% | 8% | 95.5% (active) | -10% | -11% | 64.2% | -4% | -7% | 94% (active) | -5% | -8% | 90.9% (active)
N#CCC[CH2][Sn]([Br])([Br])[c]1ccccc1 | 3% | 72% (active) | 43.9% | 23% | 22% | 80.1% (active) | 49% | 49% | 6% | 2% | 11% | 34.5% | -6% | 18% | 89.4% (active) | 8% | 58% | 36.5%
CCOC(=O)CNC(=O)C1C2c3ccccc3C(c3ccccc32)C1C(=O)O (stereo not drawn) | 3% | 38% | 90.3% (active) | 3% | 40% | 95.4% (active) | 0% | 39% | 96% (active) | 1% | 25% | 95.9% (active) | 1% | 45% | 94% (active) | -1% | 32% | 98.5% (active)
CC12CCCCC1C(=O)C2(Cl)Cl (stereo not drawn) | -1% | 11% | 11.8% | 1% | 17% | -2.45% | -1% | 48% | 43% | -1% | -4% | 1.65% | 3% | 13% | -3.55% | 1% | 37% | 27.4%
C1CCC(NCC2CCCO2)CC1 (stereo not drawn) | -12% | 1% | 77.5% (active) | -10% | -21% | 71% (active) | -1% | -9% | 79.5% (active) | 25% | 30% | 76.3% (active) | -2% | 17% | 77.8% (active) | -4% | -31% | 58.3%
O=c1s[se]c2ccccc12 | 27% | 98% (active) | 84.2% (active) | 13% | 99% (active) | 87.1% (active) | 17% | 99% (active) | 90.1% (active) | 21% | 98% (active) | 92.2% (active) | -2% | 99% (active) | 89.8% (active) | – | – | –
CC[CH](C)[Sn](=[O])[c]1ccccc1 (stereo not drawn) | 15% | 95% (active) | 81.1% (active) | 28% | 93% (active) | 80.7% (active) | 16% | 93% (active) | 21.9% | 15% | 90% (active) | 28.1% | 10% | 96% (active) | 20.9% | 11% | 95% (active) | 75.8% (active)
C[N+](C)(C)CC1CCCc2ccccc2C1=O (stereo not drawn) | 22% | 90% (active) | 88% (active) | 20% | 97% (active) | 85.9% (active) | 17% | 88% (active) | 91.3% (active) | 6% | 43% | 81% (active) | 32% | 99% (active) | 88.1% (active) | 30% | 98% (active) | 90.5% (active)
C[As](C)SCCC(N)C(=O)NC(CCS[As](C)C)C(=O)O (stereo not drawn) | 30% | 98% (active) | 88.9% (active) | 20% | 99% (active) | 90.8% (active) | -3% | 99% (active) | 89.8% (active) | 35% | 98% (active) | 92.2% (active) | 2% | 97% (active) | 90% (active) | 27% | 99% (active) | 75.5% (active)
Cc1sc(Cc2ccccc2)nc1-c1ccc(N=Cc2ccc(N(CCCl)CCCl)cc2)cc1 | 20% | 95% (active) | 96.2% (active) | 2% | 98% (active) | 93.8% (active) | -108% | 98% (active) | 96% (active) | -1% | 90% (active) | 93.6% (active) | 2% | 96% (active) | 89% (active) | 58% | 97% (active) | 96.2% (active)
CCCCCCC(=O)[O][Hg][c]1ccccc1 | 99% (active) | 99% (active) | 99.3% (active) | 100% (active) | 100% (active) | 99.7% (active) | 100% (active) | 100% (active) | 99.7% (active) | 99% (active) | 99% (active) | 99% (active) | 99% (active) | 99% (active) | 99.4% (active) | 100% (active) | 99% (active) | 99.7% (active)
O=C(O)C(F)(F)F.[Ag] | 99% (active) | 98% (active) | 98.1% (active) | 100% (active) | 99% (active) | 99.2% (active) | 99% (active) | 99% (active) | 99.1% (active) | 99% (active) | 99% (active) | 98.7% (active) | 99% (active) | 98% (active) | 98.5% (active) | – | – | –
O=C(N/N=C/c1cc(Br)cc(Br)c1[O-])c1ccccc1O.O=C(N/N=C/c1cc(Br)cc(Br)c1[O-])c1ccccc1O.[Co+2] | 93% (active) | 97% (active) | 94.6% (active) | 95% (active) | 96% (active) | 95.7% (active) | 91% (active) | 98% (active) | 94.8% (active) | 82% (active) | 97% (active) | 92.5% (active) | 90% (active) | 97% (active) | 95.5% (active) | 95% (active) | 96% (active) | 96% (active)
CCOP(=O)(N=Nc1cccnc1)OCC | -2% | -17% | 14% | 2% | -10% | 6.35% | -1% | -11% | 5.05% | 1% | -17% | 59.8% | 1% | -3% | 20.1% | 2% | -17% | 39.1%
CC(C)(C)S.[Hg] | 68% | 98% (active) | 99.5% (active) | 99% (active) | 98% (active) | 99.7% (active) | 98% (active) | 99% (active) | 99.7% (active) | 99% (active) | 99% (active) | 99.2% (active) | 89% (active) | 99% (active) | 99.5% (active) | – | – | –
COc1ccccc1C(Cc1ccc(N2C(N)=NC(N)=NC2(C)C)cc1)C(=O)Nc1ccc(S(=O)(=O)F)cc1 (stereo not drawn) | 3% | 15% | 90.1% (active) | 12% | 2% | 95% (active) | 1% | 22% | 99.2% (active) | -2% | -5% | 55.4% | -3% | -4% | 98.8% (active) | – | – | –
